Compound activity: PubChem, Sanford-Burnham Center for Chemical Genomics
Only some compounds are listed: those with a hit (about 2.6% of all), similar ones and a draw of the others.
MLLE-PAM2 inh = blocks PAM2 peptide binding to the PABP1 MLLE domain | GST-MLLE / FITC-PAM2 fluorescence polarization | inhibition, % at 20 µM | hit rate 0.36% among 360,000 | AID 588489; in the data active = inhibition above about 35%, passing the limit was not always enough;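 note: plate controls were DMSO wells with GST-MLLE for no effect and wells lacking GST-MLLE protein for full effect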
CRFBP-R2 block = blocks CRF-induced signaling of the CRF-BP/CRF-R2 complex. HEK293 CRF-R2/CRF-BP, CRF-induced calcium fluorescence. hit rate 0.59% among 350,000. AID 588475. inhibition, % at 11.8 µM;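 active = inhibition of the ligand-induced calcium signal above about 50% at the single tested concentration, limit read from the data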
PHOSPHO1 block = inhibitors of human PHOSPHO1 phosphatase; Q8TCT1; AID 1565; recombinant PHOSPHO1, absorbance phosphatase assay; hit rate 1.1% among 290,000; inhibition, % at 13.3 µM; in the data active = inhibition above about 60%
Target sequence (Q8TCT1 whole entry, looked up): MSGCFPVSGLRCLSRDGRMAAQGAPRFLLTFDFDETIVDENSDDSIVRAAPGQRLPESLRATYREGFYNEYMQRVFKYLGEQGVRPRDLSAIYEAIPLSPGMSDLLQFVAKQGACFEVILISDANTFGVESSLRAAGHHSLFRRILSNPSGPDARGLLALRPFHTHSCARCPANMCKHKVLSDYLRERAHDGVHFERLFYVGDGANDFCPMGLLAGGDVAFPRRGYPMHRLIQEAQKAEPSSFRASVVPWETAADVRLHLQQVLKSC
eIF4H inh = inhibitors of RNA binding by human eIF4H | Q15056 | eIF4H fluorescence polarization binding assay | inhibition, % at 35 µM | hit rate 0.94% among 290,000;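 note: calls also rest on retests at 20 µM and on dose response follow-up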
PABP polyA inh = blocks human PABP binding to poly(A) RNA; inhibition, % at 35 µM; hit rate 1% among 290,000; P11940; fluorescence polarization; AID 2014;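 note: calls also rest on retests at 20 µM and on dose response follow-up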
Numbers without * were called inactive; ? = inconclusive; . = not tested or not shown; + = active, no number. Unless noted, the rule behind the calls is not given here.

SMILES	MLLE-PAM2 inh	CRFBP-R2 block	PHOSPHO1 block	eIF4H inh	PABP polyA inh
N#CCC(=O)Nn1c(=S)[nH]c2ccccc2c1=O	29.4	-7.4	-7.5	-7.2	-8.0
C#Cc1ccc(CN2CCCC(C(=O)Nc3ccccc3Oc3cccnc3)C2)cc1 (centres undefined)	2.8	9.3	35.5	.	.
CC1=NOC(=O)/C1=C\c1ccc(-c2ccc(Cl)cc2Cl)o1	-1.3	-31.3	-22.6	54.9*	6.1
CCc1nc2c(OCC(=O)C(C)(C)C)cccn2c1N(C=O)Cc1ccc(OC)cc1	-8.4	.	.	.	.
Cc1nn(C)c(C(=O)NC(=S)Nc2ccc([N+](=O)[O-])cc2)c1Cl	39.9*	-18.0	.	-7.4	3.1
CCCNC(=O)C1(C)CCCN(C(=O)c2ccccc2OC)C1 (centres undefined)	21.4	.	.	.	.
CC(C)Cn1c(N)c(C(=O)COC(=O)c2cc(C3CC3)nc3ccccc23)c(=O)n(C)c1=O	.	-13.3	3.5	-11.5	118.4*
CN(C)c1ccc(NC(=O)/C=C/c2ccccc2Cl)cc1	3.6	-42.9	-3.8	-7.0	0.6
CC1=C(C(=O)Nc2ccccc2)C(c2ccncc2)C(C#N)=C(SCC(=O)Nc2ccccc2)N1 (centres undefined)	-6.6	15.4	70.8*	-14.8	-1.7
Cc1cccc(OCc2n[nH]c(=S)o2)c1	-105.2	18.5	97.5*	-4.4	4.9
O=c1cc(O)c(-c2ccc(Cl)cc2)c(Cl)[nH]1	6.0	24.2	33.4	-5.7	-0.2
Cc1cccc(NC(=O)CC2Nc3cccc4cccc(c34)NC2=O)c1 (centres undefined)	17.4	-135.0	48.9	113.0*	88.1*
Cn1nccc1C(=O)NC(=S)Nc1sc2c(c1C#N)CCCCC2	11.4	8.6	67.5*	12.1	11.3
O=C(c1ccco1)N(c1ccccn1)c1ccccn1	3.1	-4.4	18.9	-2.8	-1.4
Cc1ccc(C2CC2c2n[nH]c(=S)n2-c2ccc(Cl)cc2)cc1 (centres undefined)	-33.1	7.6	73.8*	-2.4	-2.0
CCN(Cc1cc2ccccc2[nH]c1=O)C(=O)C(C)C	5.5	3.7	-11.6	-2.1	1.8
Cc1ccc(NC(=O)COC(=O)c2c[nH]c3ccccc23)cc1C	1.4	2.3	.	.	.
CCOc1ccccc1OCCC(=O)OCC(=O)c1ccc[nH]1	0.7	0.3	40.5	58.7*	3.8*
CS(=O)(=O)N1N=C(c2ccco2)CC1c1ccco1 (centres undefined)	-32.2	10.0	.	78.2*	36.7*
Clc1ccc(/C=N/c2c(-c3ccco3)nc3ccccn23)cc1	39.3*	11.6	9.1	127.5*	120.4*
O=C1NCCCCC1NS(=O)(=O)c1cccc2ccccc12 (centres undefined)	-14.0	69.5*	19.7	-6.4	1.0
CCN(CC)S(=O)(=O)c1cccc(-c2nnc(SCC(=O)c3cc(C)n(C4CC4)c3C)o2)c1	-112.7	3.3	1.3	70.3*	86.5*
CN(C(=O)c1cc(COc2ccc(F)cc2Cl)on1)C1CCOC1 (centres undefined)	-2.1	30.4	.	.	.
CC(NC(=O)CSC1=NCCS1)c1ccccc1 (centres undefined)	45.7*	24.0	3.4	-11.9	0.6
O=C(O)CCn1c(-c2ccccn2)nc2ccccc21	-3.7	12.9	18.9	90.9*	15.0
SMILES	MLLE-PAM2 inh	CRFBP-R2 block	PHOSPHO1 block	eIF4H inh	PABP polyA inh
COCCNC(=O)C1(C)CCN(C(=O)c2ccc3c(c2)C(C)(C)CCC3(C)C)C1 (centres undefined)	2.7	.	.	.	.
O=C(Nc1c(-c2ccccc2)nc2ccc(Cl)cn12)c1cccs1	-10.8	-3.1	0.3	50.6*	+
CC1=CC(C)C2C(=O)N(CCC[N+](C)(C)C)C(=O)C2C1 (centres undefined)	-139.0	2.6	93.5*	.	.
CC1(C(=O)Nc2cccc(C#N)c2)CCN1C(=O)C1(c2ccccc2)CC1 (centres undefined)	2.5	.	.	.	.
Cc1c(O)c(=O)n(-c2ccccc2)n1C	-5.8	-8.7	.	.	.
CCCCNC(=O)Cn1cnc([N+](=O)[O-])n1	-7.6	0.2	49.9	4.7	9.2
CC(C)(C)c1ccc(C(=O)CS(=O)(=O)c2ccccc2)cc1	1.0	77.4*	13.7	-14.3	-6.4
Cc1nc2cc(Cl)ccc2n1CCO	0.0	2.7	32.9	-10.4	7.3
CCn1c2ccccc2c2nnc(SCC(=O)Nc3c(C)n(C)n(-c4ccccc4)c3=O)nc21	20.5	22.7	30.0	-10.9	7.6
CCOC(=O)C1(C)CCCN1C(=O)c1cncc(Br)c1 (centres undefined)	-5.7	.	.	.	.
CCN(CC)C(=O)NC1CCCCCCC1	-8.6	2.1	60.0*	2.0	7.0
NC(Cc1ccc(Cl)cc1)c1csc(NC(=O)Nc2ccccc2-c2ccccc2)n1 (centres undefined)	3.0	.	.	.	.
COc1ccccc1Nc1nc(N)nc(CSc2nc(C)cc(C)n2)n1	5.1	6.9	25.5	-5.2	2.7
CCC1(C)Cc2c(sc3c2c(=O)n(-c2ccccc2)c(=O)n3C)CO1 (centres undefined)	-49.1	10.2	76.8*	-0.7	2.0
CCOC(=O)C1(C)/C(=N/Nc2ccc(S(N)(=O)=O)cc2)C(=O)C(=O)N1c1ccccc1 (centres undefined)	8.6	10.6	2.2	-10.9	5.5
OCC[C@@H]1C[C@H](O)[C@@H](O)[C@]2(OCCc3cc(Cl)ccc32)O1	-1.8	.	.	.	.
O=C(c1sc2cc(F)ccc2c1Cl)N1CCN(c2ccccc2)CC1	7.5	-23.8	18.5	75.8*	+
COc1cccc(-c2ccc3ncnc(NCc4cccs4)c3c2)c1	1.4	54.2*	.	.	.
O=C(Nc1ccccc1)c1sccc1Oc1ccc([N+](=O)[O-])cc1F	8.6	64.3*	28.0	3.9	9.2
COc1ccc(C(=O)OC2C(OC)OCC(O)C2O)cc1 (centres undefined)	9.0	5.5	.	.	.
O=C(CSc1ncnc2ccccc12)Nc1ccc2c(c1)OCCO2	16.6	6.0	15.0	-2.8	-7.7
COc1ccc(CCNC(=O)c2ccc3c(=O)n(Cc4ccco4)c(=S)[nH]c3c2)cc1OC	-28.8	5.5	-58.7	72.8*	22.3*
Cc1ccc2nc(Cl)c(/C=C/C(=O)c3ccco3)cc2c1	-0.4	101.3*	-7.6	-5.8	-1.0
Cc1ccccc1-n1c(N)cc(=O)[nH]c1=S	27.4	7.8	-44.2	-0.9	-2.2
CC1(C(=O)Nc2cccc3c2CCCC3)CCN1C(=O)Cc1ccccc1Cl (centres undefined)	-0.6	.	.	.	.
O=C(NC(=S)Nc1ccc(S(=O)(=O)N2CCCC2)cc1)c1cccs1	46.6*	-16.2	-15.9	5.6	1.8
CCn1c(C)c(C(C)=O)c(N2CCN(c3ccc(F)cc3)CC2)nc1=S	13.7	-12.6	101.5*	30.1	44.5
CCc1nc2ccc(C(=O)Nc3cccc(OCC(=O)N(C)C)c3)cn2c1N(C=O)Cc1ccc(OC)cc1	15.1	.	.	.	.
